# hcDAF-12 act = H. contortus DAF-12 nuclear receptor activators, primary screen, cell-based, luminescence, HEK293, lit1-tk-luc reporter. AID 652067, 2013. HEK293 hcDAF-12 lit1-tk-luc reporter; 0% DMSO, 100% Δ7-dafachronic acid. 1.4% of 370,000 active. activation, % at 6.8 µM;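 active = activation above the mean of all tested compounds plus 3 SD, cut at about 5.5% in these data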;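 also: 100% = response to 3 µM Δ7-dafachronic acid high control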
# hgDAF-12 ag = H. glycines DAF-12 receptor agonists, primary screen, cell-based, luminescence, HEK293, GAL4 fusion, UAS-luciferase | Nuclear hormone receptor DAF-12 (Heterodera glycines), GAL4 fusion | HEK293 GAL4-hgDAF12 UAS-luciferase reporter, agonist luminescence; normalized to butyrate control | activation, % at 6.8 µM | 1.8% of 370,000 active | AID 687014, 2013;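 active = activation above a cutoff set at the mean of all screened compounds plus 3 SD, cut at about 10% in these data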;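 also: 0% = DMSO wells and 100% = sodium butyrate wells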
# ssDAF12 agonist = S. stercoralis DAF-12 nuclear receptor activators, primary screen, cell-based, luminescence, HEK293, GRIP1 co-expression, lit1-tk-luc | HEK293 ssDAF-12/GRIP1 lit1-tk-luc reporter; % of 3 µM dafachronic acid response | activation, % at 6.8 µM | 1% of 370,000 active | AID 652126, 2013;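 active = activation above the mean over all tested compounds plus 3 SD, cut at about 0.9% in these data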;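 also: 0% = DMSO-only wells and 100% = 3 µM delta7-dafachronic acid wells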
# DAX1 inh-1 = DAX1 (NR0B1) inhibitors, primary screen, cell-based, HEK293, Gal4-DAX1, luciferase luminescence; AID 504766, 2011; HEK293 Gal4-DAX1 luciferase reporter; inhibition, % at 6.75 µM; 0.99% of 340,000 active;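 active = inhibition above the mean over all tested compounds plus 3 SD, cut at about 4.2% in these data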;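 also: 0% = DAX1-transfected cells with DMSO and 100% = empty-vector control cells with DMSO; inhibition shows as a rise in luminescence from relieved DAX1 repression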
# Target sequence (P51843 207-470 limits assumed): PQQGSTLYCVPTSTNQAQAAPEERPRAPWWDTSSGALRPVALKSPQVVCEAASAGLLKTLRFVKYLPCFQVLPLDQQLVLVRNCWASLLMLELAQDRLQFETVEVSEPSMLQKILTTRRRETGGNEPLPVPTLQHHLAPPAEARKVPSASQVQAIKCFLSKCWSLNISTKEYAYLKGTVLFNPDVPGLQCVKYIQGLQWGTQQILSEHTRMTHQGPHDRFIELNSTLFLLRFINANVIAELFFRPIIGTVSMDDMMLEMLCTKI
# DAX1 inh-2 = DAX1 (NR0B1) inhibitors on StAR promoter, primary screen, cell-based, luminescence, SF-1 (NR5A1), full-length DAX-1 | HEK293T StAR-luciferase reporter, SF-1/DAX-1 repression relief | inhibition, % at 6.8 µM | 1.1% of 370,000 active;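 active = inhibition above the mean over all tested compounds plus 3 SD, cut at about 3.6% in these data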;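 also: 0% = DAX-1 cells with DMSO and 100% = cells lacking DAX-1 with DMSO; higher inhibition means more luminescence from relief of DAX-1 repression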
# hgDAF12 conf = H. glycines DAF-12 receptor agonists, confirmation, cell-based, luminescence, HEK293, GAL4-LBD fusion; shares compounds with hgDAF-12 ag; HEK293 GAL4-hgDAF12 luciferase reporter, agonist mode; percent of butyrate response; activation, % at 6.8 µM; 80% of 3,300 active; AID 743050, 2013;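 active = mean activation over triplicate wells above the hit cutoff derived from the earlier primary screen, cut at about 11% in these data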;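 also: 0% = DMSO low control and 100% = 2 mM sodium butyrate high control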
# LXR ag 2 = LXR agonists, Gal4 luciferase reporter, confirmation, counter-screen for hgDAF-12 agonist project, cell-based, luminescence, HEK293, H. glycines campaign. shares compounds with hgDAF-12 ag. 24 h. activation, % at 6.8 µM. 3,300 tested, under 10 active;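 active = mean activation of the triplicate above a set limit carried over from the primary screen, none filed active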
# Numbers without * were called inactive; . = no result given. The list is not random: actives were taken first. Their share in the collection is about 4.1%.
SMILES,hcDAF-12 act,hgDAF-12 ag,ssDAF12 agonist,DAX1 inh-1,DAX1 inh-2,hgDAF12 conf,LXR ag 2
CC1COCC(C)N1S(=O)(=O)c1ccc2c(c1)CCN2C(=O)C1CCC1 (stereo not given),0,0,-1,.,-1,.,.
O=C(CN1C(=O)C2CC=CCC2C1=O)Nc1ccccc1N1CCCC1 (stereo not given),0,4,-1,0,-1,.,.
CN(C(=O)/C=C/c1ccccc1)C1CCCCC1,5,14*,-1,.,1,17*,1
O=C(CSc1cccc[n+]1[O-])Nc1cc2c(cc1Cl)C(=O)c1ccccc1C2=O,5,15*,1.1*,1,1,13*,1
O=C(CCl)Nc1ccccc1C(=O)Nc1ccc2c(c1)OCO2,5,19*,0,-1,0,7,1
CS(=O)(=O)c1ccc2nc(NC(=O)c3ccco3)sc2c1,4,15*,-1,0,3,14*,1
COC(=O)C1CCN(C(=O)c2oc3c(Cl)cc(C)cc3c2C)CC1,4,14*,0,1,2,16*,1
COc1ccc(Nc2ncnc3c2c(C)c(C)n3CCO)cc1,3,16*,1,3,4,17*,1
Cc1cc(/C=N/NC(=O)c2cccs2)c(C)n1-c1cnccn1,4,16*,0,2,3.9*,15*,1
O=C(CC(Nc1ccc(Cl)cc1)C(=O)O)c1ccccc1 (stereo not given),4,14*,1.2*,1,3,20*,1
O=C(Cn1cc2c(n1)CCCCC2)N1CCc2ccccc2C1,-1,0,-1,0,0,.,.
COc1ccccc1OCCCC(=O)Nc1nccs1,2,14*,0,3,4.5*,11*,0
CN(C)C=Nc1ncc2c([nH]c3ccccc32)c1C#N,-1,22*,-2,0,0,7,0
CCOC(=O)c1sc(=S)n(-c2cc(F)ccc2F)c1N,-1,-1,-1,0,-1,.,.
O=C(Nc1ccc2nc3ccccc3nc2c1)c1ccccc1,4,16*,1,1,3,14*,1
O=C(Nc1nc(-c2nc3ccccc3s2)cs1)c1ccco1,2,19*,0,1,4.5*,7,0
CCC(=O)Nc1ccc2c(c1)C(=O)c1ccccc1C2=O,6.4*,13*,1,2,3.8*,16*,1
COc1cccc2cc(-c3nc4ccccc4[nH]3)c(=O)oc12,5,15*,1.1*,2,2,17*,1
O=C(CSc1nnc(-c2cccnc2)n1-c1ccccc1)Nc1ccc2c(c1)OCCO2,-3,3,-2,.,-2,.,.
CCN(C(=O)C1CCCN(c2nnc(-n3cccc3)s2)C1)c1ccccc1C (stereo not given),-2,2,-1,.,-2,.,.
Cc1ccc(-c2nc3ccc(Br)cn3c2Cc2cccc(F)c2)cc1,1,21*,0,.,3,10*,1
CNC(=S)N/N=C/c1c(C(=O)OC)cnn1-c1ccc(Cl)cc1,-2,-4,-2,.,.,.,.
O=C(N[C@@H]1C[C@@H]2O[C@@H](CO)CC[C@@H]2O[C@@H]1CCc1ccc(-c2ccccc2)cc1)c1cnccn1,0,9,-1,.,-2,.,.
COC(=O)[C@]12C[C@H](CC(=O)NCCC(C)C)C(=O)N(CCc3ccc(OC)c(OC)c3)C1=C[C@H](C(C)C)O[C@@H]2C1CC1,-1,-3,-1,.,0,.,.
Cc1nc(Nc2ncc(C(=O)Nc3c(C)cccc3Cl)s2)cc(N2CCN(CCO)CC2)n1,-7,15*,-2,.,4.4*,5,0
SMILES,hcDAF-12 act,hgDAF-12 ag,ssDAF12 agonist,DAX1 inh-1,DAX1 inh-2,hgDAF12 conf,LXR ag 2
CCOc1ccc2nc(NC(=O)c3ccco3)sc2c1,5,16*,0,-4,2,17*,1
CCCCCCCCNS(=O)(=O)/C=C/c1ccc(OC)cc1CNC(=O)OC(C)(C)C,-1,1,-1,.,-1,.,.
Nc1nc2ccc(-c3nc4ccccc4o3)cc2s1,3,14*,1,2,3,13*,1
CCOC(=O)c1c(NC(=O)c2nn(CC)cc2Br)sc(C)c1C,3,0,-1,-1,0,.,.
O=C(COc1ccc2ccccc2c1Br)N1CCCCC1,.,.,.,3,.,.,.
CCOC1=C2[C@H](c3ccccc3)N(S(=O)(=O)c3ccc(C)cc3)[C@H](C(C)C)[C@H]2C(C#N)(C#N)C(C#N)(C#N)C1,-1,1,-1,.,-1,.,.
CCOc1cccc(/C=C/c2ccc3cccc(O)c3n2)c1OC,3,10,-1,1,0,.,.
O=C(CSC1=NS(=O)(=O)c2cc(F)ccc2N1)NCc1ccc(F)cc1,0,0,-1,0,1,.,.
C/C(N)=C(/C#N)C(=O)CSc1nnc(Nc2ccccc2)s1,3,15*,-1,1,2,10,0
O=C(OCC#CCSc1nnc(-c2cccc3ccccc23)o1)C1CCC1,-4,1,-1,.,.,.,.
CCC(CO)Nc1cccc2c1S(=O)(=O)N(Cc1cn(Cc3ccc(F)cc3)nn1)Cc1ccccc1O2 (stereo not given),-2,-3,-1,.,-1,.,.
Cc1ccsc1/C=N/NC(=O)c1cccs1,4,15*,-1,3,1,10,0
S=C(NCc1cccc(Cl)c1)OC1CCC12CCC(c1ccccc1)CC2 (stereo not given),0,3,-1,.,0,.,.
COC(=O)C1=C(C)N(Cc2cccc(C(F)(F)F)c2)C(=NCc2ccc3c(c2)OCO3)NC1c1ccc(F)cc1 (stereo not given),-3,-1,-1,.,-1,.,.
